Compounds without any hit were thinned out: in the full panel of roughly 79,000, 15% have a hit. Activity calls are given as the source filed them. Rule as the data show it: active = growth inhibition above about 70%; inactive = the rest.
What was measured:
[1] = NCI Yeast Anticancer Drug Screen. Data for the rad50 strain (AID 155);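 also: 0% = growth of vehicle-only cultures of the same strain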; details: S. cerevisiae rad50 strain growth inhibition, active compounds read high
Method in brief: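 DNA repair mutant yeast, compound exposure, growth read-out; inhibition is taken relative to vehicle.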

[2] = NCI Yeast Anticancer Drug Screen. Data for the mec2-1 strain (AID 157); details: S. cerevisiae mec2-1 strain, active compounds read high
Method in brief: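 Readout is yeast growth inhibition, normalised to vehicle-treated controls, in the mec2-1 strain exposed to compound.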

[3] = NCI Yeast Anticancer Drug Screen. Data for the sgs1 mgt1 strain (AID 161);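 also: 0% = growth of cultures given vehicle only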; details: S. cerevisiae sgs1 mgt1 strain, active compounds read high
Method in brief: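 Yeast cells carrying a defined DNA-repair defect were exposed to test compounds. Growth inhibition was measured relative to vehicle-treated controls.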

[4] = NCI Yeast Anticancer Drug Screen. Data for the cln2 rad14 strain (AID 165);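 also: 0% = growth equal to vehicle treated cultures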; details: S. cerevisiae cln2 rad14 strain, active compounds read high
Method in brief: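 Relative to vehicle controls, growth inhibition of compound-treated cln2 rad14 yeast was recorded.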

[5] = NCI Yeast Anticancer Drug Screen. Data for the bub3 strain (AID 167); details: S. cerevisiae bub3 mutant strain, active compounds read high
Method in brief: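 In this screen, a yeast mutant lacking normal mitotic checkpoint function is challenged with compound. Relative growth versus vehicle gives the inhibition value.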

[6] = NCI Yeast Anticancer Drug Screen. Data for the mlh1 rad18 strain (AID 175); details: S. cerevisiae mlh1 rad18 strain growth inhibition, active compounds read high
Method in brief: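 Test agents were incubated with a yeast strain of defined genotype (DNA damage repair defect). Inhibition of growth was derived by comparison with vehicle-exposed cultures.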

[7] = at 5.0 µM (retest, dose inferred, filed as 0.5)
[8] = at 50.0 µM (retest, dose inferred, filed as 5.0)

Measured: growth inhibition

C/C(=N\NC(=S)N1CCN(C2CCCCCC2)CC1)c1ccccn1
active: [1]; [8] 99% | [2]; [8] 99% | [3]; [8] 99% | [4]; [8] 99% | [5]; [8] 99% | [6]; [8] 99%
inactive: [1]; [7] -4% | [1]; at 50.0 µM 50.5% | [2]; [7] -6% | [2]; at 50.0 µM 65.3% | [3]; [7] -4% | [3]; at 50.0 µM 26.1% | [4]; [7] 8% | [4]; at 50.0 µM 42% | [5]; [7] -17% | [5]; at 50.0 µM 19.4% | [6]; [7] 14% | [6]; at 50.0 µM 40%

CCCN(Cc1ccccc1)S(=O)(=O)c1ccc(C)cc1
active: [1]; [8] 95% | [2]; [8] 97% | [3]; [8] 95% | [4]; [8] 93% | [5]; [8] 96% | [6]; [8] 96%
inactive: [1]; [7] -4% | [1]; at 50.0 µM -14.1% | [2]; [7] -4% | [2]; at 50.0 µM -3.65% | [3]; [7] -5% | [3]; at 50.0 µM 16% | [4]; [7] -6% | [4]; at 50.0 µM -19.5% | [5]; [7] 7% | [5]; at 50.0 µM 63.7% | [6]; [7] -5% | [6]; at 50.0 µM -7.75%

COC(=O)c1nc(=S)[nH]c(C(=O)OC)c1C(=O)C(C)(C)C
inactive: [1]; [7] 6% | [1]; [8] 24% | [1]; at 50.0 µM -6.8% | [2]; [7] 4% | [2]; [8] 18% | [2]; at 50.0 µM -10.4% | [3]; [7] 11% | [3]; [8] 22% | [3]; at 50.0 µM -21.9% | [4]; [7] 5% | [4]; [8] 22% | [4]; at 50.0 µM 45.6% | [5]; [7] 5% | [5]; [8] 26% | [5]; at 50.0 µM -25.2% | [6]; [7] 9% | [6]; [8] 20% | [6]; at 50.0 µM 4.75%

CCC[N+]1=C(/C=C/c2ccc3cccnc3c2O)C(C)(C)c2ccccc21
active: [1]; [8] 98% | [1]; at 50.0 µM 98.8% | [2]; [8] 98% | [2]; at 50.0 µM 99% | [3]; [8] 98% | [4]; [8] 98% | [4]; at 50.0 µM 98.9% | [5]; [8] 98% | [5]; at 50.0 µM 98.8% | [6]; [8] 98% | [6]; at 50.0 µM 97.8%
inactive: [1]; [7] 0% | [2]; [7] 0% | [3]; [7] 10% | [3]; at 50.0 µM 54% | [4]; [7] -15% | [5]; [7] 4% | [6]; [7] 25%

COc1ccc(NC(=O)C(Cc2ccccc2)NC(C)=O)cc1 (configuration not stated)
inactive: [1]; [7] 9% | [1]; [8] 7% | [1]; at 50.0 µM 48.6% | [2]; [7] 1% | [2]; [8] -9% | [2]; at 50.0 µM -5.75% | [3]; [7] -12% | [3]; [8] -14% | [3]; at 50.0 µM 3.15% | [4]; [7] -5% | [4]; [8] 1% | [4]; at 50.0 µM -55.5% | [5]; [7] -4% | [5]; [8] -2% | [5]; at 50.0 µM 9.7% | [6]; [7] -1% | [6]; [8] -25% | [6]; at 50.0 µM 6.2%

c1ccc(CC(Nc2cccnc2)c2ccccc2)cc1 (configuration not stated)
active: [1]; at 50.0 µM 74.5% | [3]; [8] 74% | [3]; at 50.0 µM 74.1% | [6]; at 50.0 µM 75.3%
inactive: [1]; [7] 6% | [1]; [8] 56% | [2]; [7] -13% | [2]; [8] 24% | [2]; at 50.0 µM 22.6% | [3]; [7] -2% | [4]; [7] -1% | [4]; [8] 28% | [4]; at 50.0 µM 21.9% | [5]; [7] 24% | [5]; [8] 40% | [5]; at 50.0 µM 56.1% | [6]; [7] 1% | [6]; [8] 60%

O=Cc1ccc2cc(Cl)ccc2n1
inactive: [1]; [7] -156% | [1]; [8] -135% | [1]; at 50.0 µM -14.9% | [2]; [7] -48% | [2]; [8] -55% | [2]; at 50.0 µM 18.4% | [3]; [7] -63% | [3]; [8] -63% | [3]; at 50.0 µM 10% | [4]; [7] -50% | [4]; [8] -67% | [4]; at 50.0 µM 46.6% | [5]; [7] -71% | [5]; [8] -83% | [5]; at 50.0 µM -14.4% | [6]; [7] -138% | [6]; [8] -111% | [6]; at 50.0 µM 2.55%

S=C(Nc1ccc2cn[nH]c2c1)Nc1ccc2cn[nH]c2c1
active: [1]; at 50.0 µM 79.1%
inactive: [1]; [7] 7% | [1]; [8] 46% | [2]; [7] 16% | [2]; [8] 0% | [2]; at 50.0 µM -12.9% | [3]; [7] -5% | [3]; [8] 5% | [3]; at 50.0 µM 30.9% | [4]; [7] -25% | [4]; [8] 2% | [4]; at 50.0 µM -1.15% | [5]; [7] 7% | [5]; [8] 1% | [5]; at 50.0 µM 40% | [6]; [7] 2% | [6]; [8] 17% | [6]; at 50.0 µM 41.9%

COc1ccc(C2=C(Cl)C(=O)N(c3ccc(C)cc3)C(=O)C2(Cl)Cl)cc1
active: [1]; at 50.0 µM 83.3% | [2]; at 50.0 µM 96.8% | [3]; [8] 83% | [3]; at 50.0 µM 94.2% | [5]; at 50.0 µM 76.3% | [6]; at 50.0 µM 94%
inactive: [1]; [7] 14% | [1]; [8] 59% | [2]; [7] -2% | [2]; [8] 36% | [3]; [7] 24% | [4]; [7] 1% | [4]; [8] 19% | [4]; at 50.0 µM 54.3% | [5]; [7] -7% | [5]; [8] 22% | [6]; [7] 12% | [6]; [8] 33%

From PubChem BioAssay (NCI)
